Data as given in PubChem BioAssay (NCATS).
Several values for one entry are separate records, joined by “and”; a condition that tells them apart may be missing. Equal entries are not always repeated. Entries with a potency or affinity are not part of this list. A number with no mark means an inactive call. No rule for the calls is given here.

Conditions: Ebola virus entry assay, green fluorescence channel
Also: 0% is about no effect.

Row | Structure (SMILES) | efficacy
1 | COc1ccccc1N1CCNCC1 | 33.5%
2 | CCCC1CCCCN1 (configuration not stated) | -19.4%
3 | CC(C)(C)NCC(O)c1cc(Cl)c(N)c(Cl)c1 (configuration not stated) | -12%
4 | CC(=O)Nc1cc([As](=O)(O)O)ccc1O | 15.5%
5 | CCCc1nc2c(C)cc(-c3nc4ccccc4n3C)cc2n1Cc1ccc(-c2ccccc2C(=O)O)cc1 | 21.4%
6 | Cc1cc2c(C(C)C)c(O)c(O)c(C=O)c2c(O)c1-c1c(C)cc2c(C(C)C)c(O)c(O)c(C=O)c2c1O | 104%
7 | CC1=C(/C=C/C(C)=C/C=C/C(C)=C/C(=O)Nc2ccc(O)cc2)C(C)(C)CCC1 | -119%
8 | NN=C(N)N | -37.7%
9 | COC(=O)Nc1nc2ccc(C(=O)C3CC3)cc2[nH]1 | 69.7%
10 | CCCCCCC[N+](CC)(CC)CCCCc1ccc(Cl)cc1 | 30.3%
11 | Cc1nc(N)nc(N)c1-c1ccc(Cl)c(Cl)c1 | -23%
12 | FC(F)(F)c1cccc(C2=CCN(CCc3ccc4ccccc4c3)CC2)c1 | -24.5%
13 | Cc1ccc2c(n1)Oc1ccc(C(C)C(=O)OCC(=O)N(C)C)cc1C2 (configuration not stated) | -14% and -11.2%
14 | O=[N+]([O-])c1ccc(O)c2ncccc12 | -18.6%
15 | CCCCCCCCCCCCCC[N+](C)(C)Cc1ccccc1 | -210%
16 | Cn1ccc2cc3c(cc21)CCN3C(=O)Nc1cccnc1 | -35.6%
17 | CC(C)(N)Cc1ccc(Cl)cc1 | 29.5%
